Most compounds without a hit are left out; they make up all but 9% or so of the library.
KinaseGlo FLuc – Counterscreen for Luciferase (Kinase-Glo TM) Inhibition; Luciferin 4-monooxygenase (Photuris pensylvanica), Q27757; Kinase-Glo luciferase, ATP luminescence, 8 min; Potency, µM (doses to about 38.3 µM), without a hit: at the highest dose activity change, negative = inhibition, most hits filed as inhibitors; hit rate 0.28% among 200,000; AID 1379, 2008; further: on the % scale 0 is the no-effect control and ±100 the full control effect; nearly all actives have a fitted effect of over 60% in size
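Compounds were added to a substrate mix at pH 7.2 (50 mM imidazole, 10 uM ATP, within the enzyme's linear range), followed by Kinase-Glo detection reagent; luminescence was measured after 8 minutes at ambient temperature.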
LMNA splice mod – qHTS Assay for Modulators of Lamin A Splicing; HeLa LMNA splicing GFP/RFP minigene ratio, 48 h; Potency, µM (series often up to 46.1 µM), for the others: at the highest dose ratio change, negative = inhibition, actives largely listed as inhibitors; hit rate 0.01% among 200,000; active means well fitted inhibition curve with a large enough effect in the signal ratio, with a control signal flat, not every such curve was filed as active; inconclusive means small, poorly fitted or top-dose-only effect, or effect the other way, or a change in a side signal; the % refers to the signal ratio; further: on the % scale 0 is the no-effect control and ±100 the full control effect
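Read-out is the ratio of GFP to DsRed2 object intensity, acquired by 488 nm laser-scanning cytometry on HeLa lamin A-EGFP minigene reporter cells. Compound incubation 48 hrs at 37 °C in Opti-MEM with 2% FBS; DMSO 0.5% final.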
HTT aggregate – qHTS Multiplex Assay to Identify Dual Action Probes in a Cell Model of Huntington: Aggregate Formation (GFP); Potency, µM (top dose mostly 46.1 µM), inactives show top-dose activity change, negative = inhibition, actives largely listed as inhibitors; PC12 HttQ103-GFP aggregates, Acumen cytometry, 40 h; AID 1688, 2009; hit rate 1.1% among 220,000; further: on the % scale 0 is the no-effect control and ±100 the full control effect; nearly all actives have a fitted effect of over 60% in size
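Aggregates are detected as GFP objects 1–25 µm with signal 6 STDEV over background in lysates of induced PC12 cells. These carry Huntingtin exon 1 with 103 glutamines fused to GFP under an ecdysone promoter; compounds titrated.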
HPGD block – qHTS Assay for Inhibitors of HPGD (15-Hydroxyprostaglandin Dehydrogenase); purified HPGD, NADH fluorescence kinetic, PGE2 substrate; hit rate 4.3% among 150,000; Potency, µM, for inactives: at the top dose activity change, negative = inhibition, most hits filed as inhibitors; active means well fitted inhibition curve with a large enough effect, not every such curve was filed as active; inconclusive means small, poorly fitted or top-dose-only effect, or another doubt; inactive means no such curve, though single readings can be large or run the other way; further: on the % scale 0 is the no-effect control and ±100 the full control effect
Target sequence (P15428 whole entry, looked up): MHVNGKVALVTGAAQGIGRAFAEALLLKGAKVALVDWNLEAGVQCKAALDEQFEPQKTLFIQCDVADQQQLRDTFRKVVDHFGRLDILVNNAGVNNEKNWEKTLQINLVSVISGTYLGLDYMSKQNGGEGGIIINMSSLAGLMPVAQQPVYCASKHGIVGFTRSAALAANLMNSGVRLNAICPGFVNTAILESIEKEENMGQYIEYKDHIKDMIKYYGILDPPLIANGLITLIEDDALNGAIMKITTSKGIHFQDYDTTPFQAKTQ
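20 nM HPGD preincubated 15 min at room temperature with compound in 50 mM Tris-HCl pH 8, 0.01% Tween 20. Started with 1 mM NAD+ and 30 uM prostaglandin E2; NADH fluorescence (360/450 nm) read 5 times over 30-s intervals, last minus first.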
ALDH1A1 inh – qHTS Assay for Inhibitors of Aldehyde Dehydrogenase 1 (ALDH1A1) | Purified ALDH1A1, NADH fluorescence, propionaldehyde substrate | hit rate 7.3% among 220,000 | Aldehyde dehydrogenase 1A1 (Homo sapiens), P00352 | Potency, µM (series often up to 75.3 µM), without a hit: at the top dose activity, negative = inhibition, actives largely listed as inhibitors; active means well fitted inhibition curve with a large enough effect, not every such curve was filed as active; inconclusive means small, poorly fitted or top-dose-only effect, or another doubt; inactive means no such curve, though single readings can be large or run the other way;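 further: plate controls were no enzyme wells and a reference inhibitor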
Target sequence (P00352 whole entry, looked up): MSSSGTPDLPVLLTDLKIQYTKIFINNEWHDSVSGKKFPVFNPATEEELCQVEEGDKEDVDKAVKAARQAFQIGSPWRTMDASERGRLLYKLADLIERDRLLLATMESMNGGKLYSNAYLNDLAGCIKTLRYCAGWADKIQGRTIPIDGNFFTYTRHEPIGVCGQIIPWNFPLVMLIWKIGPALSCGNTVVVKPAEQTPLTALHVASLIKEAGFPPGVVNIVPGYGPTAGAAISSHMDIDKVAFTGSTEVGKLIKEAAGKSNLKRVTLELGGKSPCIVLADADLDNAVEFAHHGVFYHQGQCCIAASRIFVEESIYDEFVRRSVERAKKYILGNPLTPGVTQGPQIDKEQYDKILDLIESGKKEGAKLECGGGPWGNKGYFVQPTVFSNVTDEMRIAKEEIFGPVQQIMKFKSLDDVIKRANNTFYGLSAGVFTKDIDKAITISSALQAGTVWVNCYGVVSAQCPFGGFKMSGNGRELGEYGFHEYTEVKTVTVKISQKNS
HTT ATP protect – qHTS Multiplex Assay to Identify Dual Action Probes in a Cell Model of Huntington: Cytoprotection (ATP); PC12 HTT-Q103 induced, cytoprotection, ATP luminescence, 40 h; Potency, µM (highest dose often 56.4 µM), for the others: cytoprotection (ATP increase), most hits filed as activators; hit rate 0.14% among 230,000; AID 1471, 2008; further: % of control where 0% means no effect; nearly all actives have a fitted effect of over 45% in size
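PC12 cells with ecdysone-inducible HTT exon 1 Q103-GFP, induced with 100 nM tebufenozide and co-treated with library compounds in a dose series (1536-well, 1500 cells/well). Cytoprotection read as ATP content by ATPlite luminescence.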
* hit, by the source's call; ? = inconclusive; . = not tested or not shown; [ ] = remark or other dose. Unless noted, the call rests on the fitted dose curve; in most records, active means well fitted curve in the direction sought with a large enough effect; inconclusive means small, poorly fitted or top-dose-only effect, or another doubt; inactive means no such curve, though single readings can be large; an effect the other way counts as inactive or inconclusive. Potency means the concentration at half of the fitted maximal effect.

SMILES	KinaseGlo FLuc	LMNA splice mod	HTT aggregate	HPGD block	ALDH1A1 inh	HTT ATP protect
COc1ccccc1OCC(=O)NCc1cccs1	-4%	1%	5%	-26%	-7%	11%[4.97 µM]
CNc1nc(-c2ccccc2CN(C)C)nc2ccccc12	.	-5%	.	.	12%	-43%
CCn1c(SCC(=O)Nc2sc3c(c2C(N)=O)CCC(C)C3)nnc1-c1ccco1 (centres undefined)	1%	-14%	-14%	?	22µM*	-13%
Cc1cccc(C)c1OCC(=O)Nc1cccc(C(=O)O)c1	1%	.	-26%	.	?	-9%
CCC(CC)C1C(C#N)=C(N)Oc2n[nH]c(C)c21 (centres undefined)	-4%	-10%	-12%	-3%	-1%	-21%
NC(=O)CCC(NC(=S)Nc1ccccc1)C(=O)O (centres undefined)	.	.	4%[9.22 µM]	.	.	10%[10 µM]
Cn1c(-c2ccc3c(c2)OCO3)cnc1NCc1cccc(O)c1	1%	6%[46 µM]	12%[9.22 µM]	.	13µM*	35%[10 µM]
Cc1ccc(C(=O)N/C(=C/c2cn(-c3ccccc3)nc2-c2ccccc2)C(=O)O)cc1	.	.	-5%	.	11µM*	-19%
CC1=C(c2ccc(C)c(C)c2)S(=O)(=O)N=C1N1CCC(C(=O)NCc2ccccc2C)CC1	.	-15%[46 µM]	.	.	.	.
Cc1c(C(=O)OCC2CCCO2)[nH]c2c1C(=O)CC(c1ccc(N(C)C)cc1)C2 (centres undefined)	2%	?	-9%	-12%	11µM*	3%[10 µM]
N#Cc1c(SCC(=O)N2CCCCC2)nsc1SCC(=O)N1CCCCC1	4%	-3%	7%	13µM*	18µM*	21%
COc1ccc(S(=O)(=O)NCC2CCCN(C(=O)C3CCCC3)C2)cc1 (centres undefined)	2%	0%[46 µM]	3%[9.22 µM]	.	3.5µM*	12%[10 µM]
O=C(Nc1ccc(C(=O)OCc2cc(=O)n3c4c(sc3n2)CCCC4)cc1)c1ccc(F)cc1	.	8%[46 µM]	.	.	.	.
CCCCSCCCNC(=S)Nc1ccccc1C	-1%	?	22µM*	.	4%	-12%
COc1ccc(/C=C/C(=O)c2cc(O)ccc2O)cc1	-13%	.	.	?	?	5µM*
CC(C)n1nnc2cc(C(=O)O)ccc21	-1%[39.9 µM]	.	.	?	-4%	-41%
CCOC(=O)C1=C(c2ccccc2)NC(=S)NC1C (centres undefined)	-1%	7%	5%	-8%	2µM*	?
Cc1cc(C)cc(N2CCn3c2nc2c3c(=O)n(CCc3ccccc3)c(=O)n2C)c1	.	1.8µM*	.	.	.	.
CCc1ccccc1NC(=S)NCC1CCN(c2ccc(OC)cc2)C1 (centres undefined)	.	.	-10%[9.22 µM]	.	.	-4%[10 µM]
CC(C)N1CCC2(CC1)C(C#N)=C(N)NC(S)=C2C#N	.	?	-14%	.	?	-21%[10 µM]
O=C(c1c[nH]c(C(=O)C(Cl)(Cl)Cl)c1)c1ccc(F)cc1Cl	1%	?	17%	.	1µM*	4%[10 µM]
CS(=O)(=O)Cc1cc(Sc2ccccc2)nc(-c2ccncc2)n1	1%	-10%[9.22 µM]	-3%	.	11µM*	-27%
O=C(CC(c1ccccc1)c1ccccc1)NCC1CCCO1 (centres undefined)	-1%	6%	12%	7.9µM*	-3%	-2%
Cc1cc2n(n1)CCCN2C(=O)Nc1ccc(F)c(Cl)c1	.	28%[46 µM]	.	.	.	.
Cc1ccccc1N1C(=O)C2ON(c3ccccc3)C(c3ccco3)C2C1=O (centres undefined)	.	.	-25%[9.22 µM]	.	.	-5%[10 µM]
SMILES	KinaseGlo FLuc	LMNA splice mod	HTT aggregate	HPGD block	ALDH1A1 inh	HTT ATP protect
C=CCOc1ccccc1CNCc1cccnc1	-3%	5%	12%	-3%	2%	20%
Cc1ccc2cc(C#N)c(SCC(=O)NCc3ccco3)nc2c1	10%	12%	5%	-16%	?	-8%[10 µM]
Cc1ccccc1NC(=O)Cn1c(=O)n(Cc2ccccc2)c(=O)c2c(C)c(C)sc21	5%	-14%	3%	-5%	13%	3%[10 µM]
C=CCNC(=O)/C(=C\c1ccc(Br)cc1)NC(=O)c1ccccc1OC	0%	-3%[46 µM]	-11%[9.22 µM]	.	-5%	-26%
O=c1ccnc(SCn2nnc3ccccc3c2=O)[nH]1	-3%	?	3%	-17%	?	-5%
O=C(C(Cl)Cl)N1c2ccccc2OCC1c1ccccc1 (centres undefined)	0%	-7%	?	-12%	1.3µM*	-71%[10 µM]
Cc1ccc(SCCNC(=O)c2ccccc2)cc1	-4%	18%	-23%	16µM*	?	-23%
Cc1ccc(O)c(C2=NOC(O)(C(F)(F)F)C2)c1 (centres undefined)	1%	0%	-7%	14µM*	3%	3%
Cc1ccc(NC(=S)NCCc2ccccc2)nc1	-7%	?	0%	.	10µM*	.
Cc1c(NC(=O)COC(=O)COc2ccc(Nc3ccccc3)cc2)c(=O)n(-c2ccccc2)n1C	0%	.	21%	.	22µM*	-14%
COCCn1cnnc1SCC(=O)Nc1cccc(S(=O)(=O)N(C)c2ccccc2)c1	2%	.	17%	.	5.6µM*	19%
O=C1C=CC(=C(c2ccc(O)cc2)c2ccc(O)cc2)C=C1	-1%	.	.	14µM*	-10%	-147%
CCOC(=O)C1CCN(C(=O)CS(=O)Cc2nc(-c3ccc(C)cc3)oc2C)CC1 (centres undefined)	3%	-13%	8%	-15%	25µM*	-1%
Cc1ccc(S(=O)(=O)NNC(=O)c2ccc(O)cc2)cc1	-2%	-12%	-3%	-2%	-11%	-34%[10 µM]
S=c1[nH]nc(Cc2ccccc2)n1-c1ccccc1	-1%	-6%	-1%	?	?	17%[10 µM]
CCOC(=O)N/N=C\c1ccc(-c2cccc(C(F)(F)F)c2)o1	1%	.	-19%	.	-6%	-48%
Cc1ccc(S(=O)(=O)NC(=O)c2cccn2C)cc1	-1%	10%	17%	-13%	-7%	-3%
Cc1ccc(C(=O)N2CCN(Cc3ccc4c(c3)OCO4)CC2)cc1[N+](=O)[O-]	3%	.	14%	.	13µM*	0%

Compound activity: PubChem, National Center for Advancing Translational Sciences (NCATS)
